Entries with a potency or affinity are not part of this list. The source made the active and inactive calls.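 The calls were made as follows: active = every replicate test called active, each showing a drop in signal with a fitted potency within twice the top tested dose; inconclusive = tests disagree, or fits are weak, flat midrange or poor; inactive = every test flat, rising or fitted past the limit.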
Test: A549 cell cytotoxicity, dose response, cytotoxicity control, CellTiter-Glo luminescence, dry powder, set 18 (AID 1117290)

Structure (SMILES) | outcome
O=S(=O)(Nc1cc(C(F)(F)F)ccc1N1CCCCC1)c1ccc(-c2ccccc2)cc1 | inactive
COc1ccc(C(=O)O)cc1S(=O)(=O)Nc1cc(C(F)(F)F)ccc1N1CCOCC1 | inactive
O=S(=O)(Nc1cc(C(F)(F)F)ccc1N1CCCCC1)c1cc(Cl)cc(Cl)c1 | inactive
COc1ccc(C2=NN(c3ccc(C(=O)O)cc3)C(c3ccc(OC)c(OC)c3)C2)cc1 (stereo unspecified) | inactive
CC(=O)N1CCN(C(=O)C2(NC(=O)Nc3ccccc3F)CCCCC2)CC1 | inactive
CC(=O)N1CCN(C(=O)C2(NC(=O)Nc3ccc(F)cc3)CCCC2)CC1 | inactive
COc1ccc(C(=O)Nc2cccc(C(F)(F)F)c2)cc1S(=O)(=O)O | inactive
O=S(=O)(Nc1cc(C(F)(F)F)ccc1N1CCCCC1)c1ccccc1 | inactive
CC(=O)N1CCN(C(=O)C2CCCN2C(=O)Nc2ccc(C)cc2)CC1 (stereo unspecified) | inactive
Cc1ccc(NC(=O)NC2(C(=O)N3CCOCC3)CCCCC2)cc1 | inactive
CC(=O)N1CCN(C(=O)C2(NC(=O)Nc3cccc(C(F)(F)F)c3)CCCCC2)CC1 | inactive
O=C(Nc1cc(C(F)(F)F)ccc1N1CCCCC1)c1ccc(S(=O)(=O)O)cc1 | inactive
CC(=O)N1CCN(C(=O)C2(NC(=O)Nc3ccc(C(C)C)cc3)CCCCC2)CC1 | inactive
COc1ccc(C(=O)O)cc1S(=O)(=O)Nc1cc(C(F)(F)F)ccc1N1CCN(C(C)=O)CC1 | inactive
Cc1ccc(NC(=O)NC2(C(=O)N3CCNCC3)CCCCC2)cc1 | inactive
COc1ccc(C(=O)Nc2cc(C(F)(F)F)ccc2N2CCCCC2)cc1S(=O)(=O)O | inactive
CC(=O)N1CCN(C(=O)C(C)(C)NC(=O)Nc2ccc(C)cc2)CC1 | inactive
O=S(=O)(Nc1cc(C(F)(F)F)ccc1N1CCCCC1)c1ccc(F)cc1 | inactive
CC(=O)N1CCN(C(=O)C2(NC(=O)Nc3ccc(F)cc3)CCCCC2)CC1 | inactive
COc1ccc(C(=O)O)cc1S(=O)(=O)Nc1cc(C(F)(F)F)ccc1N(C)C | inactive
Cc1ccc(NC(=O)NC2(C(=O)N3CCN(c4ccccc4)CC3)CCCCC2)cc1 | inactive
COc1ccc(C(=O)Nc2cc(C)ccc2N2CCCCC2)cc1S(=O)(=O)O | inactive
CC(=O)N1CCN(C(=O)C2(NC(=O)Nc3ccc(C)cc3)CC2)CC1 | inactive
Cc1ccccc1S(=O)(=O)Nc1cc(C(F)(F)F)ccc1N1CCCCC1 | inactive
O=S(=O)(Nc1cc(C(F)(F)F)ccc1N1CCCCC1)c1ccc(C(F)(F)F)cc1 | inactive
O=S(=O)(O)c1ccc(N2N=C(c3ccccc3)CC2c2ccccc2)cc1 (stereo unspecified) | inactive
